Screens deposited in PubChem BioAssay by The Scripps Research Institute Molecular Screening Center.
Only some compounds are listed: those with a hit (about 2.9% of all), similar ones and a draw of the others.
ADAM17 inh = inhibits human ADAM17; 0.83% of 370,000 active; AID 720648; P78536; inhibition, % at 6.95 µM; recombinant ADAM17, EDANS/DABCYL FRET peptide cleavage;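 active means inhibition above the mean of compounds lying between control limits plus 3 SD, set per campaign, cut at about 8.5% in these data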;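 further: 0% = DMSO-only wells as the low control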
PLC-gamma1 inh = inhibitors of human phospholipase C gamma1; 0.84% of 370,000 active; purified PLC-gamma1, fluorogenic substrate, fluorescence; inhibition, % at 12.2 µM; in the data active means inhibition above about 9.5%
ADAM10 inh = inhibitors of human ADAM10. recombinant ADAM10, EDANS/DABCYL FRET peptide cleavage, 3 h. inhibition, % at 7 µM. 0.62% of 370,000 active;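 active means inhibition above a per-campaign cutoff equal to the mean of compounds falling between control-based bounds plus 3 SD, cut at about 20% in these data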;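 further: 0% = DMSO wells while the 100% control is not disclosed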
Target sequence (O14672 214-748 limits assumed): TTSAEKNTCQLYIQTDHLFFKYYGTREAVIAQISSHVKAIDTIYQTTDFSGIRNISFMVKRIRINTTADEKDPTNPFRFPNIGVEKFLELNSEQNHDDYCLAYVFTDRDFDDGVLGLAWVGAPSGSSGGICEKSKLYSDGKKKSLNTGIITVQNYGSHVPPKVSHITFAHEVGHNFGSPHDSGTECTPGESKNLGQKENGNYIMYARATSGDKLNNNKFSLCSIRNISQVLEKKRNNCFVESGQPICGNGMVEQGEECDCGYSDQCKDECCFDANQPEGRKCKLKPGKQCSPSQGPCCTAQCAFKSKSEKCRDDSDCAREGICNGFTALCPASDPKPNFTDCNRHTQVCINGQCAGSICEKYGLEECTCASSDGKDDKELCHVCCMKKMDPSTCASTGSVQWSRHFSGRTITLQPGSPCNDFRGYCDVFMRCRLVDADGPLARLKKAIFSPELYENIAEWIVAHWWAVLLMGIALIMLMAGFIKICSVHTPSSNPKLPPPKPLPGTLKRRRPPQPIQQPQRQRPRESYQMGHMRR
proKLK7 act = proKLK7 (human) activation, primary screen | purified proKLK7, EDANS-DABCYL substrate fluorescence; 100% is mature enzyme control, 0% vehicle | activation, % at 7 µM | 0.9% of 370,000 active | AID 652039 | P49862;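 active means activation above the mean of all tested compounds plus 3 SD, computed per campaign excluding outliers beyond control limits, cut at about 13% in these data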
PLCb3 inh = blocks human PLC-beta3 enzyme activity | inhibition, % at 12.2 µM | Purified PLC-beta3, fluorogenic substrate, fluorescence | 0.18% of 370,000 active; in the data active means inhibition above about 11%;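 further: 0% = median of compound wells on plate and 100% = full blocker control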
ADAM10 counter = inhibits human ADAM10 in ADAM17 exosite counter-screen | shares compounds with ADAM17 inh | recombinant ADAM10, EDANS/DABCYL FRET peptide cleavage, 3 h | inhibition, % at 6.95 µM | 47% of 2,900 active;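 active means mean inhibition over the triplicate runs exceeds the activity threshold set in the earlier primary screen, cut at about 20% in these data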;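 further: 0% = DMSO wells and 100% = marimastat wells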
ADAM17 confirm = confirmation of inhibitors of human ADAM17. inhibition, % at 6.95 µM. 65% of 2,900 active. recombinant ADAM17, EDANS/DABCYL QFRET peptide cleavage. shares compounds with ADAM17 inh;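 active means mean inhibition across replicates above the hit cutoff set in the primary screen, cut at about 8.5% in these data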;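 further: 0% = DMSO wells and 100% = marimastat wells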
* marks the source's active call; other numbers are inactive results; i = inactive; / = no result given; ! = not active in a repeat.

SMILES | ADAM17 inh | PLC-gamma1 inh | ADAM10 inh | proKLK7 act | PLCb3 inh | ADAM10 counter | ADAM17 confirm
O=C(N[C@@H](Cc1ccccc1)C(=O)OCc1ccccc1)c1nc[nH]c1C(=O)N1CCN(c2ccccc2)CC1 | 11* | -3 | 19 | 0 | -4 | 27* | 15*
O=C(Nc1nccs1)c1cc(-c2ccccc2)nc2ccccc12 | 8 | 6 | 16 | 1 | 2 | / | /
CCOC(=O)C1=CC[C@@H](c2ccccc2)N(S(=O)(=O)c2ccc(C)cc2)[C@H]1C=C(C)C | 3 | 0 | 5 | 0 | 0 | / | /
COc1ccc(C)cc1NC(=O)CNC(=O)c1sc2ccccc2c1Cl | -2 | 6 | -9 | 1 | -6 | / | /
Cc1ccc(N=C2NC(=O)/C(=C/c3cccnc3)S2)c(C)c1 | 2 | 3 | 6 | 0 | -2 | / | /
O=C(NC1CCCCN(Cc2ccc(Cl)cc2)C1=O)C1C2CC3CC(C2)CC1C3 (stereo not given) | -7 | -1 | -1 | 0 | 0 | / | /
O=C(Nc1ccc(Nc2ccccc2)cc1)c1ccc(Cl)c([N+](=O)[O-])c1 | 8.6* | 3 | 17 | 1 | -4 | 28* | 18*
CCOC(=O)c1c(O)cc(OC)cc1CCc1ccccc1 | 9.9* | 4 | -2 | 0 | 3 | 9 | 8
CC1CCN(C(=O)CSc2nnc(-c3cccnc3)n2C2CCCCC2)CC1 | 2 | 2 | 5 | -1 | -1 | / | /
COc1ccc([N+](=O)[O-])cc1NC(=O)CSc1nc(C)cc(C)n1 | 5 | -1 | 5 | -1 | -6 | / | /
O=S(=O)(Nc1ccc(-c2csc(-c3ccccc3)n2)cc1)c1ccc(F)cc1 | 11* | -16 | 16 | -1 | -19 | 20* | 19*
COc1ccccc1/C=C/C1C(C(=O)OCC(C)C)=C(C)N=C2SCCC(=O)N21 (stereo not given) | 11* | 1 | 15 | -1 | -7 | 20 | 12*
CCOC(=O)N1CCN(S(=O)(=O)c2ccc3c4c(cccc24)C(=O)N3)CC1 | -91 | i | -336 | 9 | i | / | /
Cc1cc(C)n(CCc2nc(-c3ccc(C(C)(C)C)cc3)cs2)n1 | 12* | 9 | 19 | 0 | 5 | 14 | 11*
OC(c1ccccc1)(c1ccccc1)C1CCN(CCCOc2ccc(C(F)(F)F)cc2)CC1 | 11* | 3 | 11 | 1 | 1 | 24* | 9.8*
COc1cc(C(O)c2nc(-c3csc4ccccc34)cs2)ccc1F (stereo not given) | 10* | 1 | 12 | 0 | -3 | 23* | 17*
Cc1[nH]c2ccccc2c1C(=O)COC(=O)c1c(-c2ccccc2Cl)noc1C | 9.5* | -2 | 20 | -3 | 0 | 33* | 18*
CCc1cc(-c2n[nH]c(C)c2-c2ccccc2Cl)c(O)cc1OC | 8.7* | 5 | 17 | -1 | -3 | 32* | 16*
Cc1cc(-c2nnc(SCCC(=O)Nc3ccccc3)o2)no1 | 1 | -1 | -6 | 1 | -4 | / | /
CCn1cc(CNC(=O)c2cccc([N+](=O)[O-])c2)c(C)n1 | -2 | 3 | -8 | -1 | -4 | / | /
CCOC(=O)C1=C(C)NC(C)=C(C(=O)OC)C1c1cccc([N+](=O)[O-])c1 (stereo not given) | 3 | 4 | 8 | 0 | 5 | / | /
CCOC1CCCc2oc(-c3ccc(OC)cc3)c(C#CCCO)c21 (stereo not given) | -100 | -76 | -407 | 12 | -93 | / | /
COc1cccc(CNC(=O)C2CCCN(S(=O)(=O)c3c(C)noc3/C=C/N(C)C)C2)c1 (stereo not given) | 8.9* | -8 | 17 | -1 | -23 | 12 | 7
CN(C(=O)COC(=O)c1ccccc1SCC(=O)N1CCCC1)C1CCS(=O)(=O)C1 (stereo not given) | 9.0* | 0 | 16 | 0 | -6 | -12 | 0
CNC(=O)C[C@@H]1CC[C@@H]2[C@H](COc3ccc(NC(=O)c4cccc(F)c4)cc3C(=O)N2C)O1 | -4 | -2 | -1 | 0 | 3 | / | /
SMILES | ADAM17 inh | PLC-gamma1 inh | ADAM10 inh | proKLK7 act | PLCb3 inh | ADAM10 counter | ADAM17 confirm
O=C(C1=C[C@@H](c2ccc(Br)cc2)C[C@@H](OCCCCO)O1)N1CCN(Cc2ccccc2)CC1 | 8.8* | 8 | 8 | 0 | -4 | 14 | 7
O=C1c2ccccc2NC(c2ccccc2Br)N1CCCN1CCOCC1 (stereo not given) | -153 | -154 | i | 6 | -183 | / | /
CCCCN(CCCC)CCNC(=O)c1cn(C)c2ccc(S(=O)(=O)N3CCCC3)cc2c1=O | 9.4* | 9 | -5 | 0 | -6 | -6 | 2
Cc1ccc(S(=O)(=O)N(C)CC(=O)NNC(=O)Cc2ccccc2F)cc1 | 11* | 4 | 5 | 0 | 0 | 19 | 11*
COC(=O)[C@]12C[C@H](CC(=O)NCCCCc3ccccc3)C(=O)N(Cc3ccco3)C1=C[C@H](C(C)(C)C)O[C@@H]2C | 9.3* | 1 | 19 | 0 | -1 | 27* | 15*
CC(C)OC(=O)Cc1nc2sc(-c3ccccc3)cc2c(=O)[nH]1 | -23 | -39 | -36 | -14 | -62 | / | /
CCOC(=O)c1c(NC(=O)COC(=O)c2nccnc2N)sc2c1CCC2 | -44 | -25 | -163 | 11 | -32 | / | /
O=C(Nc1cccc(-n2cccn2)c1)C1CCCN(Cc2ccccc2F)C1 (stereo not given) | 11* | 5 | -3 | 0 | -1 | -9 | -1
Cc1ccc(-n2c(SCc3nc4ccccc4[nH]3)nnc2-c2ccccn2)cc1 | 2 | -1 | -8 | 0 | -2 | / | /
COc1ccccc1C(=O)Nc1nc(-c2ccc(S(=O)(=O)N3CCOCC3)cc2)cs1 | 3 | -22 | -8 | -13 | -26 | / | /
Cc1cc(NS(=O)(=O)c2ccc(NC(=O)Cc3ccccc3)cc2)no1 | -7 | 1 | -5 | -1 | 0 | / | /
COc1ccc(S(=O)(=O)Nc2ccc3ccccc3c2)cc1C | 10* | 2 | 19 | -1 | 1 | 29* | 18*
